Screens deposited in PubChem BioAssay by several laboratories.
In the library only some 4.6% were active in any assay of this set; here they are far more common.
SKKanGAS inh: blocks kanamycin growth of S. pyogenes SKKanGAS strain. AID 1662. inhibition, % at 7.5 µM. BacTiter-Glo, 6 h. hit rate 1.3% among 300,000;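 active means mean replicate score, as percent of positive control median, at least 50; inconclusive means mean below 50 but one replicate at or above 50; inactive means mean and every replicate below 50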;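 further: strain carries kanamycin resistance gene driven by streptokinase promoter and grows in 40 µg/ml kanamycin; loss of luminescence reflects streptokinase promoter inhibition or plain growth inhibition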
tim23-1 inh: inhibits growth of tim23-1 mutant yeast; hit rate 1.3% among 330,000; inhibition, % at 20 µM; AID 463212; S. cerevisiae tim23-1 growth, BacTiter-Glo luminescence, 24 h;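 active means growth inhibition of the mutant yeast at or above 50%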;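 further: temperature-sensitive mutant grown at 25 °C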
NALP3 yeast inh: NALP3 inhibition in yeast; Yeast reconstituted NLRP3/ASC/caspase-1, beta-gal luminescence, 24 h; AID 2825; inhibition, % at 10 µM; hit rate 0.39% among 330,000;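 active means inhibition of 50% or more; inactive means inhibition below 50%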
tim10-1 inh: growth inhibitors of tim10-1 mutant yeast. S. cerevisiae tim10-1 ts strain growth, BacTiter-Glo, 24 h. inhibition, % at 20 µM. hit rate 2.2% among 330,000. AID 463190;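 active means inhibition of at least 40%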;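 further: mutant grown at 25 °C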
TIM10 inh: growth inhibitors of TIM10 yeast strain; S. cerevisiae TIM10 strain growth, BacTiter-Glo luminescence, 24 h; inhibition, % at 10 µM; hit rate 1.4% among 330,000; AID 463195;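 active means inhibition of 40% or more at the single tested concentration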;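 further: wild-type TIM10 isogenic control strain grown at permissive 25 °C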
tim10-1 conf: tim10-1 yeast growth inhibition, confirmed. shares compounds with tim10-1 inh. S. cerevisiae tim10-1 ts strain growth, BacTiter-Glo, 24 h. inhibition, % at 20 µM. hit rate 56% among 7,400. AID 463213;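 active means inhibition of yeast growth at or above a set limit in either of two repeat tests at 20 µM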;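 further: tim10-1 mutant grown at permissive 25 °C to find synthetic lethal compounds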
Large screens that a line does not name were inactive (follow-up assays come after a bar, where shown).

Cc1c(C(=O)O)sc2nc(-c3cccs3)cc(C(F)(F)F)c12	none
Cc1ccc(N2Cc3ccccc3C2=S)cc1	tim10-1 inh 41.6 | tim10-1 conf inactive
COc1ccc(/C=C2/SC(=O)NC2=O)cc1	none
COc1cccc(Oc2ccc(S(=O)(=O)N3CCOCC3)cc2[N+](=O)[O-])c1	none (no result: SKKanGAS inh)
Cc1cccc2sc(NC(=O)C3c4ccccc4Oc4ccccc43)nc12	tim10-1 inh 41.1 | tim10-1 conf 32.5
COc1ccc(C(C[N+](=O)[O-])c2c(C)cc3ccccn23)cc1 (configuration not stated)	none
CCOC(=O)Nc1nc(-c2ccc(Cl)cc2Cl)cs1	tim10-1 inh 40 | tim10-1 conf inactive
CCOCC(=O)Nc1nc2ccc(OCC)cc2s1	none
O=C(CN1CCN(S(=O)(=O)c2ccccc2)CC1)Nc1ccc(Cl)c(Cl)c1	tim10-1 inh 43 | tim10-1 conf 30
CCC(=O)N1CCN(c2ccc(Cl)cc2NC(=O)c2ccc([N+](=O)[O-])o2)CC1	tim10-1 inh 40 | tim10-1 conf inactive
O=C(NC(=S)Nc1ccccc1O)c1ccc(Cl)cc1Cl	tim10-1 inh 42.7 | tim10-1 conf inactive
COc1cc(/C=C2\SC(=S)N(C(C(=O)O)c3ccccc3)C2=O)cc(OC)c1OC (configuration not stated)	none
Fc1cc(F)cc(Nc2nc(Cl)nc(NC3CCCC3)n2)c1	tim10-1 inh 45 (no result: SKKanGAS inh) | tim10-1 conf 19
COc1ccc(-c2csc3ncnc(N4CCN(c5ccccc5O)CC4)c23)cc1	none
Cc1ccc(-c2csc3ncnc(Nc4ccc(N5CCOCC5)cc4)c23)cc1	tim10-1 inh 40.0 | tim10-1 conf 36.4
COc1ccc(NC(=O)Cc2c(F)cccc2Cl)cc1	none
O=c1[nH]cnc2cc(-c3ccccc3)sc12	none
CN(C)CCCN(C(=O)c1ccc(C(=O)c2ccccc2)cc1)c1nc2ccc(F)cc2s1	tim10-1 inh 49 | tim10-1 conf inactive
CCc1nc(Nc2ccccc2OC)c2oc3ccccc3c2n1	tim10-1 inh 42 | tim10-1 conf inactive
Cc1nn(Cc2c(F)c(F)c(F)c(F)c2F)c(C)c1NC(=O)c1ccc(COc2ccc(Cl)cc2Cl)o1	tim10-1 inh 49 | tim10-1 conf 41
COc1ccc2[nH]c(C)c(CCNC(=S)Nc3cccc(C)c3)c2c1	none
Cc1cccc2nc(CSc3nc4ccccc4o3)cn12	none
O=C(c1ccncc1)c1ccc(NC(=O)c2cccs2)cc1	none
COc1ccc(N2CCN(C(=O)COC(=O)CCOc3ccccc3C)CC2)cc1	tim10-1 inh 42.6 | tim10-1 conf inactive
COc1ccc(CNCCC(c2ccc(OC(C)C)cc2)c2ccccc2OC)cc1 (configuration not stated)	none
Cn1c(-c2ccccc2)n[nH]c1=S	none
COc1ccc(S(=O)(=O)Cc2ccc(C(=O)NC3CCC(C)CC3)o2)cc1 (configuration not stated)	tim10-1 inh 40 | tim10-1 conf inactive
CCN(c1ccccc1)S(=O)(=O)c1ccc(C(=O)N(C)CCc2ccc(OC)c(OC)c2)cc1	none
COC(=O)[C@]1(CC(C)C)N[C@H](c2ccc(-c3cccc(Cl)c3)cc2)[C@@H]2C(=O)N(C)C(=O)[C@@H]21	none
CC(=O)c1c(O)cc(O)cc1CC(=O)O	none
CC/C(=N\Nc1ccccc1[N+](=O)[O-])c1ccc(O)cc1	tim10-1 inh 57 | tim10-1 conf 39
CN(C)CCCN(C(=O)c1cccs1)c1nc2cc3c(cc2s1)OCO3	none
COCCn1c(SCC(=O)Nc2nc(C)c(Cl)cc2Cl)nc2ccccc21	tim10-1 inh 42 | tim10-1 conf inactive
NNC(=O)c1cc(NS(=O)(=O)c2cccs2)cc(NS(=O)(=O)c2cccs2)c1	none (no result: SKKanGAS inh)
O=C(CN1C(=O)NC2(CCCc3ccccc32)C1=O)c1ccc(F)c(F)c1 (configuration not stated)	none (no result: SKKanGAS inh)
OC(COc1ccccc1)Cn1c2ccccc2c2ccccc21 (configuration not stated)	tim10-1 inh 42 | tim10-1 conf 51
Cn1c(SCC(=O)NN2C(=O)NC(C)(c3ccccc3)C2=O)nnc1-c1ccncc1 (configuration not stated)	none (no result: SKKanGAS inh)
Cc1ccc(C(=O)O/N=C(/c2nonc2N)N(C)C)cc1	tim10-1 inh 67 | tim10-1 conf 62
CCOc1cc(S(=O)(=O)Nc2ccc(CC)cc2)ccc1Cl	tim10-1 inh 59 | tim10-1 conf inactive
CCc1ccc(CN(C)C(=O)C2CCC(=O)N(Cc3ccccn3)C2)cc1 (configuration not stated)	none
Cc1nc(N2CCN(c3ccccn3)CC2)c2c(C)c(C(=O)Nc3c(F)cc(F)cc3Br)sc2n1	tim10-1 inh 40 | tim10-1 conf inactive
COc1ccc(NC(C)(C)c2nnnn2-c2c(C)cccc2C)cc1	tim10-1 inh 40 | tim10-1 conf 32
CCCn1nc(NC(=O)c2cccs2)c2cc3cc(C)ccc3nc21	tim10-1 inh 41 | tim10-1 conf 31
COC(=O)c1ccc(/C=C/C(=O)O)cc1	none
COc1ccccc1-c1nc(C#N)c(N2CCc3ccccc3C2)o1	tim10-1 inh 40 | tim10-1 conf 32
Clc1ccccc1CN(Cc1ccccc1)c1ncnc2nc[nH]c12	SKKanGAS inh 51, tim10-1 inh 41 | tim10-1 conf inactive
CCOc1ccc(S(=O)(=O)NNS(=O)(=O)c2ccc(C)cc2C)cc1	none
CCCN(CCC)C(=O)CC(c1ccccc1)c1cc(C)ccc1O (configuration not stated)	tim10-1 inh 46 | tim10-1 conf 34
N/C(=N\OC(=O)c1ccccc1Cl)c1cccc([N+](=O)[O-])c1	tim10-1 inh 50.1 | tim10-1 conf 65.8
COc1cc2c(cc1OC)C(COc1ccc(C(C)C)cc1)NCC2 (configuration not stated)	tim10-1 inh 48 | tim10-1 conf inactive
Cc1c(C(=O)N2CCOCC2)sc2nc(-c3ccccc3)cn12	none
Cc1cccc(Oc2coc3cc(O)ccc3c2=O)c1	tim10-1 inh 47.8 | tim10-1 conf inactive
Cc1ccc(S(=O)(=O)N2CCCCC2)cc1C(=O)N1CCCCCC1	none (no result: SKKanGAS inh)
Cc1ccc(C)c(C(=O)C(C)Sc2nc3nn(-c4ccccc4)c(=O)c-3c3n2CCCCC3)c1 (configuration not stated)	none
COc1ccc(Br)cc1C(=O)Nc1cccc(NC(=O)c2ccco2)c1	tim10-1 inh 42 | tim10-1 conf 31
Cc1cc(C)cc(NC(=O)CN2CCCN(S(=O)(=O)c3ccc(Br)s3)CC2)c1	tim10-1 inh 44 | tim10-1 conf inactive
Cc1ccc(NC(=O)c2ccc([N+](=O)[O-])o2)c(C)c1	tim10-1 inh 40 | tim10-1 conf 53
Cc1nc(Cc2nnc(SC(C)C(=O)Nc3cccc(C#N)c3)o2)cs1 (configuration not stated)	none
O=Cc1ccccc1Oc1nc(N2CCOCC2)nc(N2CCOCC2)n1	tim10-1 inh 45 | tim10-1 conf 41
O=C(COC(=O)C12CC3CC(CC(C3)C1)C2)NC12CC3CC(CC(C3)C1)C2	tim10-1 inh 41 | tim10-1 conf 39
Cc1ccc(C(=O)OCC(=O)NCc2cccc(Cl)c2)cc1S(=O)(=O)N1CCCCC1	none (no result: SKKanGAS inh)
